From the supplement of paper PMC9262897, “Low-cost anti-mycobacterial drug discovery using engineered E. coli” (Nature Communications, 2022)
Where a name gives a salt, the structure may show the parent alone. ± gives the standard deviation of the averaged measurements.

How the values were obtained:
Assay in all cases: growth (OD600 after 10 h); higher = more growth (less inhibition)
[1] = system: E. coli TESEC Alr+ wild-type control; settings: compound 0.1 mM; raw OD600 reference: median of DMSO wells 0.241, cell-free background 0.041
Experimental: (§1)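 TESEC Mtb Alr E. coli, or the Alr+ wild-type control, in 384-well plates with Prestwick library compounds at 0.1 mM and 1% DMSO, across arabinose induction levels of 1E3 to 1E7 nM. Growth is read as OD600 after 10 h at 37 °C in triplicate biological replicates.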

[2] = system: E. coli TESEC Mtb Alr; settings: compound 0.1 mM
Experimental: as §1

[3] = system: E. coli TESEC Mtb Asd; settings: compound 0.1 mM
Experimental: (§2)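 TESEC E. coli strains in which the native enzyme is deleted and replaced by arabinose-inducible Mtb Asd, DapB, CysH or TrpD, each grown in its selective medium. Strains were screened against the Prestwick library at 0.1 mM and 1% DMSO in 384-well format at low and high arabinose induction. Growth is read as OD600 after 10 h in triplicate.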

[4] = system: E. coli TESEC Alr+ wild-type control; settings: compound 0.1 mM; raw OD600 reference: median of DMSO wells 0.49, cell-free background 0.052
Experimental: (§3)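 TESEC Mtb Alr E. coli (ΔaraC ΔtolC ΔentC Δalr ΔdadX, arabinose-inducible Mtb Alr) or the Alr+ wild-type control strain, grown in defined M9-fructose medium without D-alanine in 96-well plates with Prestwick library compounds at 0.1 mM and 1% DMSO. Low Alr induction is 0.1 µM arabinose and high induction is 10 mM arabinose.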

[5] = system: E. coli TESEC Mtb Alr; settings: compound 0.1 mM; remark: listed apart in the source
Experimental: as §3

[6] = system: E. coli TESEC Mtb DapB; settings: compound 0.1 mM
Experimental: as §2

[7] = arabinose 1000 nM, raw OD600 reference: median of DMSO wells 0.294, cell-free background 0.041
[8] = arabinose 10000 nM, raw OD600 reference: median of DMSO wells 0.264, cell-free background 0.041
[9] = arabinose 100000 nM, raw OD600 reference: median of DMSO wells 0.201, cell-free background 0.041
[10] = arabinose 1000000 nM, raw OD600 reference: median of DMSO wells 0.193, cell-free background 0.041
[11] = arabinose 10000000 nM, raw OD600 reference: median of DMSO wells 0.146, cell-free background 0.041
[12] = arabinose induction (level): High, raw OD600 reference: median of DMSO wells 0.331, cell-free background 0.041
[13] = arabinose induction (level): Low, raw OD600 reference: median of DMSO wells 0.417, cell-free background 0.041
[14] = arabinose 100 nM, raw OD600 reference: median of DMSO wells 0.413, cell-free background 0.052
[15] = arabinose 10000000 nM, raw OD600 reference: median of DMSO wells […], cell-free background 0.052
[16] = arabinose induction (level): High, raw OD600 reference: median of DMSO wells […], cell-free background 0.041
[17] = arabinose induction (level): Low, raw OD600 reference: median of DMSO wells 0.227, cell-free background 0.041

SMILES	growth [1]	growth [2, 7]	growth [2, 8]	growth [2, 9]	growth [2, 10]	growth [2, 11]	growth [3, 12]	growth [3, 13]	growth [4]	growth [5, 14]	growth [5, 15]	growth [6, 16]	growth [6, 17]
O=C1Cc2cc(CCN3CCN(c4nsc5ccccc45)CC3)c(Cl)cc2N1 [Ziprasidone  Hydrochloride]	0.133 ± 0.0045	0.174 ± 0.008	0.249 ± 0.0058	0.195 ± 0.0098	0.179 ± 0.0086	0.201 ± 0.0095	0.418 ± 0.051	0.363 ± 0.035	0.427 ± 0.011	0.378 ± 0.0087	0.338 ± 0.013	–	–
CC[N+](CC)(CC)CCC(O)(c1ccccc1)C1CCCCC1 (stereo unspecified) [Tridihexethyl chloride]	0.2104 ± 0.0021	0.298 ± 0.015	0.2775 ± 0.0026	0.199 ± 0.019	0.185 ± 0.015	0.144 ± 0.0075	0.349 ± 0.028	0.369 ± 0.085	–	0.417 ± 0.0044	0.335 ± 0.018	0.207 ± 0.026	0.233 ± 0.037
Cc1cc(=O)n(-c2ccccc2)n1C [Antipyrine]	0.252 ± 0.0043	0.294 ± 0.014	0.257 ± 0.0094	0.221 ± 0.013	0.176 ± 0.0026	0.1436 ± 0.0012	0.305 ± 0.04	0.371 ± 0.014	0.474 ± 0.062	0.412 ± 0.0087	0.379 ± 0.026	–	–
CC(C)(CO)C(O)C(=O)NCCCO (stereo unspecified) [Panthenol (D)]	0.261 ± 0.0085	0.296 ± 0.01	0.261 ± 0.0092	0.216 ± 0.053	0.192 ± 0.0077	0.147 ± 0.0069	0.357 ± 0.034	0.409 ± 0.043	–	0.406 ± 0.011	0.287 ± 0.13	0.185 ± 0.0037	0.219 ± 0.024
CO[C@@H]1[C@@H](O[C@@H]2O[C@H](C)[C@@H](O[C@H]3C[C@@](C)(O)[C@@H](OC(=O)CC(C)C)[C@H](C)O3)[C@H](N(C)C)[C@H]2O)[C@@H](CC=O)C[C@@H](C)[C@@H](O)/C=C/C=C/C[C@@H](C)OC(=O)C[C@H]1OC(C)=O [Josamycin]	0.04167 ± 0.00025	0.04093 ± 5.8e-05	0.0406 ± 0.00026	0.04147 ± 0.00015	0.04073 ± 0.00029	0.04137 ± 5.8e-05	0.0609 ± 0.0067	0.0594 ± 0.0064	0.0528 ± 0.0019	0.0755 ± 0.021	0.0519 ± 0.00093	–	–
CC(=O)Oc1cc(C(F)(F)F)ccc1C(=O)O [Triflusal]	0.224 ± 0.0053	0.275 ± 0.0064	0.259 ± 0.0086	0.186 ± 0.019	0.177 ± 0.0042	0.14 ± 0.004	0.218 ± 0.009	0.367 ± 0.082	–	0.376 ± 0.011	0.315 ± 0.011	0.207 ± 0.0034	0.206 ± 0.015
Nc1ccc(S(=O)(=O)c2ccc(N)cc2)cc1 [Dapsone]	0.256 ± 0.0028	0.282 ± 0.019	0.23 ± 0.0077	0.227 ± 0.019	0.1616 ± 0.0011	0.141 ± 0.0065	0.433 ± 0.092	0.339 ± 0.012	0.491 ± 0.054	0.422 ± 0.01	0.367 ± 0.018	–	–
CC[C@H]1OC(=O)[C@H](C)[C@@H](O[C@H]2C[C@@](C)(OC)[C@@H](O)[C@H](C)O2)[C@H](C)[C@@H](O[C@@H]2O[C@H](C)C[C@H](N(C)C)[C@H]2O)[C@](C)(O)C[C@@H](C)C(=O)[C@H](C)[C@@H](O)[C@]1(C)O [Erythromycin]	0.04107 ± 0.00038	0.0413 ± 0.0016	0.03973 ± 5.8e-05	0.0421 ± 0.0013	0.0401 ± 0.0001	0.0414 ± 0.00076	0.0563 ± 0.0023	0.0536 ± 0.0019	0.0538 ± 0.0043	0.0567 ± 0.0002	0.05153 ± 0.00031	–	–
C=CCOc1ccccc1OCC(O)CNC(C)C (stereo unspecified) [Oxprenolol hydrochloride]	0.2186 ± 0.001	0.281 ± 0.0082	0.271 ± 0.0046	0.1983 ± 0.00078	0.208 ± 0.023	0.141 ± 0.0071	0.332 ± 0.062	0.368 ± 0.013	0.554 ± 0.095	0.414 ± 0.0042	0.357 ± 0.0083	–	–
CCN1CCN(C(=O)N[C@@H](C(=O)N[C@@H]2C(=O)N3C(C(=O)O)=C(CSc4nnnn4C)CS[C@H]23)c2ccc(O)cc2)C(=O)C1=O [Cefoperazone dihydrate]	0.2999 ± 0.0024	0.321 ± 0.0082	0.221 ± 0.0032	0.3 ± 0.0043	0.182 ± 0.0037	0.1843 ± 0.0004	0.413 ± 0.016	0.417 ± 0.087	0.512 ± 0.039	0.221 ± 0.078	0.341 ± 0.025	–	–
OCCN(CCO)c1nc(N2CCCCC2)c2nc(N(CCO)CCO)nc(N3CCCCC3)c2n1 [Dipyridamole]	0.0642 ± 0.0085	0.0575 ± 0.0086	0.0482 ± 0.0011	0.0725 ± 0.015	0.05417 ± 0.00046	0.135 ± 0.016	0.079 ± 0.002	0.0913 ± 0.034	–	0.068 ± 0.006	0.0709 ± 0.0012	0.195 ± 0.035	0.205 ± 0.033
C[C@H](CCC(=O)O)[C@H]1CC[C@H]2[C@@H]3CC[C@@H]4C[C@H](O)CC[C@]4(C)[C@H]3CC[C@]12C [Lithocholic acid]	0.255 ± 0.011	0.312 ± 0.011	0.266 ± 0.0075	0.207 ± 0.012	0.169 ± 0.0078	0.173 ± 0.0071	0.462 ± 0.008	0.404 ± 0.022	–	0.325 ± 0.037	0.3 ± 0.017	0.214 ± 0.011	0.229 ± 0.021
Cn1c(=O)c2c(ncn2CC2OCCO2)n(C)c1=O [Doxofylline]	0.248 ± 0.0076	0.302 ± 0.015	0.259 ± 0.01	0.197 ± 0.017	0.179 ± 0.011	0.158 ± 0.0092	0.476 ± 0.018	0.469 ± 0.035	0.475 ± 0.076	0.408 ± 0.0051	0.334 ± 0.01	–	–
O=C(CCNNC(=O)c1ccncc1)NCc1ccccc1 [Nialamide]	0.237 ± 0.0061	0.28 ± 0.01	0.276 ± 0.0091	0.193 ± 0.018	0.208 ± 0.0031	0.144 ± 0.0023	0.237 ± 0.041	0.346 ± 0.062	0.516 ± 0.07	0.431 ± 0.0058	0.337 ± 0.023	–	–
Cc1cc(C)nc(NS(=O)(=O)c2ccc(N)cc2)n1 [Sulfamethazine sodium salt]	0.242 ± 0.0082	0.293 ± 0.015	0.252 ± 0.013	0.215 ± 0.016	0.165 ± 0.0038	0.142 ± 0.0032	0.408 ± 0.021	0.449 ± 0.042	0.482 ± 0.088	0.413 ± 0.012	0.335 ± 0.0075	–	–
O=C1Nc2ccc(Cl)cc2[C@@](C#CC2CC2)(C(F)(F)F)O1 [Efavirenz]	0.0395 ± 0.00017	0.0401 ± 0.00093	0.0421 ± 0.0013	0.0412 ± 0.0003	0.03963 ± 0.00025	0.0413 ± 0.0013	0.0541 ± 0.0055	0.0488 ± 0.0019	0.047 ± 0.00044	0.259 ± 0.075	0.049 ± 0.00044	–	–
